Compound activity as filed in PubChem.
TDP-43 yeast inh: inhibitors of TDP-43 toxicity in yeast | TDP-43 expressing yeast growth rescue, BacTiter-Glo, 24 h | Potency, µM (top dose mostly 46.1 µM), for the others: at the highest dose growth rescue (activation), most hits filed as activators | hit rate 1.8% among 410,000 | AID 652104; note: % of control where 0% means no effect; nearly all actives have a fitted effect of over 50% in size
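Yeast cells expressing TDP-43 under galactose induction are exposed to compounds for 24 hr at 30 deg C. BacTiter-Glo luminescence measures growth, so protective compounds score as activators.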
Mito fusion yeast: mitochondrial division inhibition or fusion activation; S. cerevisiae fusion-defective mutant growth rescue, CellTiterGlo 48 h; Potency, µM (series often up to 46.1 µM), for inactives: at the top dose growth rescue (activation), hits mostly activators; hit rate 0.23% among 320,000; AID 485298; note: % of control where 0% means no effect; nearly all actives have a fitted effect of over 45% in size
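Compounds are tested for their ability to restore growth of mitochondrial fusion-defective yeast strains at non-permissive 37C in YPEG medium over 48 hours. Viability is quantified by luciferase luminescence.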
Abeta rescue: restores growth of yeast expressing A-beta42 peptide. yeast expressing A-beta42, growth rescue, OD600, 48 h; response scale: 0% DMSO, 100% iron-clioquinol control. Potency, µM (titrated, usually from 46.1 µM), usual class: activators. hit rate 0.063% among 410,000. AID 1347071; note: nearly all actives have a fitted effect of over 55% in size
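Yeast A-beta toxicity model in growth medium with pinned compounds, 48 h at 30 C; growth read as absorbance at 600 nm. Normalized to FeCl3/clioquinol equimolar mix (positive) and DMSO (negative).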
FUS yeast rescue: rescues growth of FUS-expressing yeast. S. cerevisiae FUS-expressing, growth rescue, OD600, 24 h. Potency, µM (titrated, usually from 76.6 µM), hits mostly activators. hit rate 0.24% among 390,000;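 note: plate controls were DMSO vehicle for no effect and reference control for full effect; nearly all actives have a fitted effect of over 55% in size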
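Read-out: OD at 600 nm after 24hr at 30C, reporting rescue of FUS-induced yeast toxicity. Cells at OD 0.005 in galactose (2%) minimal medium; compounds tested in a dilution series; CP55940 titration from 92uM final as control.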
aSyn rescue: rescues yeast growth from alpha-synuclein toxicity | Yeast expressing alpha-synuclein, growth rescue, BacTiter-Glo, 24 h | hit rate 0.14% among 370,000 | Potency, µM (titrated, usually from 46.1 µM), for the others: at the top dose growth rescue (activation), usual class: activators; note: % of control where 0% means no effect; nearly all actives have a fitted effect of over 65% in size
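Rescue of yeast growth: cells expressing toxic alpha-synuclein, induced in galactose at OD600 0.02, incubated with compound 24 h at 30 C. ATP luminescence quantified growth; inhibitors of toxicity appear as activators.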
* marks the source's active call; other numbers are inactive results; i = inactive; ? = inconclusive; . = no result given; ! = a repeat was not active. Sampled rows, rich in hits. Any-hit rate of the full collection: about 2.2%. Calls come from the whole dose curve; as a rule, active = well fitted curve in the direction sought with a large enough effect; inconclusive = small, poorly fitted or top-dose-only effect, or another doubt; inactive = no such curve, though single readings can be large; an effect the other way counts as inactive or inconclusive. Potency is the fitted concentration of half-maximal effect.

SMILES	TDP-43 yeast inh	Mito fusion yeast	Abeta rescue	FUS yeast rescue	aSyn rescue
COc1ccc2nc(N3CCCCC3)c(C#N)cc2c1	13µM*	4%	i	i	4%
N#CC(c1ccc(Cl)nn1)c1ccc(Cl)cc1Cl (stereo not drawn)	13µM*	-6%	i	i	14%
OCCNc1ncnc2c1c(-c1ccccc1)c(-c1ccccc1)n2Cc1ccco1	-14%	6%	i	i	13µM*
CCN1CCCC1CN(Cc1cc2ccc(C)cc2[nH]c1=O)C(=S)Nc1ccccc1OC (stereo not drawn)	0%	1%	i	.	6%
O=[N+]([O-])c1cc(-c2nc(-c3ccccc3)no2)ccc1NC1CCCCC1	3%	.	i	i	.
COc1ccc(Nc2cnn(-c3nc4ccccc4s3)c(=O)c2Cl)cc1	8.9µM*	-4%	i	.	0%
COc1c(S(=O)(=O)N2CCN(C(=O)c3ccco3)CC2)ccc(Cl)c1Cl	13µM*	-7%	i	i	17%
COc1ccc(C=C(C(=O)c2ccccc2)C(=O)c2ccccc2)cc1	14µM*	.	i	i	6%
Cc1occc1C(=O)Nc1ccccc1C(=O)O	-17%	3%	i	i	-23%
O=C(c1cc(-c2ccc(O)cc2)on1)N1CCc2ccccc2C1	14µM*	19%	i	i	-8%
COC(=O)c1ccccc1NC(=S)NC(=O)c1ccc(C)cc1	20µM*	-7%	i	.	-18%
CCCC[C@H]1C2CC(OC(=O)Nc3cccc(C#N)c3)C(C2)[C@H]2CCCCN21 (stereo partly drawn)	.	.	.	i	.
Cc1ccc(C)c(-c2ccc(=O)n(Cc3ccc(F)cc3Cl)n2)c1	22µM*!	?	i	?	?
Cc1ccc(S(=O)(=O)NC(=O)COc2ccccc2C)c(C)c1	18µM*	2%	i	.	19%
C=CCC[C@@H](Cc1ccc(F)cc1)C(=O)OC[C@@H]1CCCN1C(=O)[C@H](CC=C)CC(=O)N[C@H](CO)Cc1ccccc1	?	.	i	20µM*	?
COc1cnc(-c2ccccn2)nc1Sc1ccc(F)cc1	-19%	7%	10µM*	i	9%
COc1ccc(N(CC(=O)Nc2ccc(Cl)cc2C)S(=O)(=O)c2ccccc2)c(OC)c1	8%	.	i	?	.
COCOCCn1cc(CN2CCS(=O)(=O)N(Cc3ccc(-c4ccc(Cl)cc4)cc3)C(C(C)C)C2=O)nn1 (stereo not drawn)	18%	.	i	i	4%
COc1cccc(NC(=O)COC(=O)c2nc(Cl)ccc2Cl)c1	16µM*	4%	i	i	8%
COc1ccc([C@H]2CC(=O)C=C(c3ccc(Cl)c(C(F)(F)F)c3)C2)cc1OC	16µM*	4%	i	?	0%
CCOC(=O)c1sc(NC(=O)c2c(-c3ccccc3)c(-c3ccccc3)nn(C)c2=O)nc1C	16µM*	.	i	?	.
CCc1c(C)sc(NC(=O)C2CCCO2)c1C#N (stereo not drawn)	22µM*	1%	i	i	-8%
COC(=O)COc1ccc2c(=O)c(-c3ccccc3)coc2c1	1%	-3%	i	i	-2%
COc1ccc(S(=O)(=O)NCc2ccccc2)cc1Br	.	-1%	.	.	.
O=C1C(=O)N(Cc2ccc(-c3ccc(Cl)nc3)cc2)c2ccc(OC(F)(F)F)cc21	.	.	.	i	.
SMILES	TDP-43 yeast inh	Mito fusion yeast	Abeta rescue	FUS yeast rescue	aSyn rescue
Nc1nn(-c2ccccc2)c(N)c1N=Nc1ccccc1F	13µM*	6%	i	i	-26%
COc1ccc(-c2csc(C(O)c3ccc(OC)cc3)n2)cc1 (stereo not drawn)	?	.	i	i	?
COc1ccc(/C=C/C(=O)Oc2ccc(C)c(C)c2)cc1OC	-15%	15%	i	?	-16%
O=C1C(=Cc2cccc(Cl)c2)CCc2ccccc21	20µM*	.	i	i	-22%
CN(C)c1ccc(/C=C/c2c(Br)cnc3ccccc23)cc1	.	.	.	.	-7%
COc1cc2cc(C#N)c(SCC(=O)OC(C)C)nc2cc1OC	.	.	.	.	-7%
COc1ccc(CNC(=O)c2ccc(Sc3ccc(Cl)cc3)c(NC(C)=O)c2)c(OC)c1	22µM*	.	i	i	.
COC(=O)c1ccc2nc(-c3ccco3)c(Cc3ccc(C)cc3)n2c1	20µM*	.	i	i	?
Cc1cccc(NC(=O)Nc2nc3ncccn3c2-c2ccccc2)c1	.	.	.	i	.
